The whole screen tested about 350,000 compounds, of which about 31,000 (8.9%) were called active. Inconclusive results (about 15%) are left out. The entries come from a sample that favours actives as a whole. Where a call stands in place of a potency, no number is given. Values without a mark were called inactive. The call rests on the fitted dose curve; in most records, active means well fitted inhibition curve with a large enough effect; inconclusive means small, poorly fitted or top-dose-only effect; inactive means no such curve, though single readings can be large or run the other way.
Potency means the concentration at half of the fitted maximal effect.

Sequence of Histone-lysine N-methyltransferase EHMT2 (Homo sapiens) (Q96KQ7 913-1193 limits assumed): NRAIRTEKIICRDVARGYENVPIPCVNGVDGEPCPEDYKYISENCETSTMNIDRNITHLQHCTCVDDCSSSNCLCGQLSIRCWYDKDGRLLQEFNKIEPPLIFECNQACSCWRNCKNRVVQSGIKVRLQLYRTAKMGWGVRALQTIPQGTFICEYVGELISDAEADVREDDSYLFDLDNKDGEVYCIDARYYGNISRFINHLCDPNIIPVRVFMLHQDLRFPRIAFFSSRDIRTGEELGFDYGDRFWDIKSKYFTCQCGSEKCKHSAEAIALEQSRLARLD

This experiment deals with Histone-lysine N-methyltransferase EHMT2 (Homo sapiens) (UniProt Q96KQ7). As to the kind of experiment: qHTS Assay for Inhibitors of Histone Lysine Methyltransferase G9a. Further: nearly all actives have a fitted effect of over 75% in size. Particulars: G9a H3K9 monomethylation, AlphaScreen, 2 h; series mostly up to 59 µM. The method in brief:
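AlphaScreen read-out: biotin-H3K9 peptide (500 nM) methylation by 20 nM enzyme with 20 uM SAM, 2 h at room temperature after 15 min compound preincubation; anti-monomethyl H3K9 antibody plus donor/acceptor beads, 10 min dark.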
As for `CC1CC1C(=O)OCC(=O)Nc1cccc(F)c1` (configuration not stated), the activity, negative = inhibition is 17.7% [at 2.33 µM].
With `COc1ccc(CSc2nnnn2-c2ccc(C(=O)O)cc2)cc1`, the Potency entry is “inactive”.
Still for that read-out and setting: next, `Cc1cccc(-c2nc(SCC(=O)Nc3cc(C)on3)c3c(=O)n(C)c(=O)n(C)c3n2)c1`: “inactive”; `COc1ccc(S(=O)(=O)N2CCCCCC2)cc1C(=O)N(C)Cc1cccc(OC)c1OC`: “inactive”.
For `C[n+]1cc(-c2ccccc2)oc1-c1ccccc1`, the Potency was 50.1 µM (active).
In the case of `O=C(O)c1ccc2c(c1)N(Cc1ccc(F)cc1)C(=O)c1ccccc1S2=O` (configuration not stated), the Potency entry is “inactive”.
On to `COC(=O)c1ccccc1NC(=O)C(Cc1ccccc1)N1Cc2ccccc2C1=O` (configuration not stated), for which the Potency entry is “inactive”.
`O=S(=O)(NCc1ccc(Cl)cc1Cl)c1cccs1`: the activity, negative = inhibition is 14.7% [at 0.501 µM].
As for `COC(CCN(C)C)(c1ccccc1)c1ccccc1`, the Potency result is “inactive”.
For `COc1ccccc1N1CCN(CC(=O)Nc2ccnn2C2CCCC2)CC1`, the activity, negative = inhibition was 10.3% [at 2.33 µM].
With `CC(=O)c1c(C)[nH]c(=S)c(C#N)c1-c1ccc(F)cc1`, the Potency is 1.41 µM (active).
The same measure, in the same setting: in the case of `CCCCN(C)CCCNC(=O)CN1N=C(c2ccc(OC)cc2)CCC1=O` it was “inactive”; in that of `CCOC(=O)N1CCN(Cc2nc3ccc([N+](=O)[O-])cc3c(=O)n2-c2cccc(OC)c2)CC1`, 39.8 µM (active).
Still for that read-out and setting: in the case of `CCOc1ccc(NC(=O)CN2CCN(CC(=O)Nc3ccc(OC)cc3)CC2)cc1` it was “inactive”.
Consider `c1ccc2cc(OCCN3CCCC3)ccc2c1`, for which the Potency is 12.6 µM (active).
Turning to `CCCCN(C(=O)c1ccc(S(=O)(=O)N2CCOCC2)cc1)C1CCS(=O)(=O)C1` (configuration not stated), the activity, negative = inhibition is 4.15% [at 0.501 µM].
Consider `Cc1cccc[n+]1CC(=O)c1ccccc1`, for which the Potency entry was “inactive”.
Turning to `COc1ccc(/C(O)=C2/C(=O)C(=O)N(c3nc(C)c(C)s3)C2c2ccco2)cc1` (configuration not stated), the Potency is 44.7 µM (active).
The same measure, in the same setting: next, `COc1cccc(NC(=O)NCCN2CCCCC2)c1`: “inactive”; `COc1cc(OC)cc(C(=O)Nc2ccc3nc(Nc4cccc(C(F)(F)F)c4)cc(C)c3c2)c1`: “inactive”; `O=C(OCC(=O)N1CCCCCC1)c1cnc(Cl)c(Cl)c1`: “inactive”.
With `CCCOc1ccc(C(=O)Nc2ccc3oc(-c4cccc(Cl)c4Cl)nc3c2)cc1`, the Potency entry is “inactive”.
In the case of `Cc1cc(C)c[n+](-c2nc3ccccc3nc2[N-]S(=O)(=O)c2cccs2)c1`, the Potency entry was “inactive”.
Consider `Nc1ccc2c3c(cccc13)C(=O)NC2=O`, for which the activity, negative = inhibition was 29.3% [at 12.7 µM].
As to `O=c1c2ccccc2n(Cc2cccc(Cl)c2)c(=O)n1Cc1ccccc1`, the Potency entry is “inactive”.
For the compound `CCN1CCN(CCNC(=O)c2ccc3c(c2)NC(=O)/C(=C\c2ccc(OC)c(OC)c2)S3)CC1`, the activity, negative = inhibition is 4.92% [at 0.0925 µM].
As for `CCOC(=O)c1cnc2c(C)cc(Cl)cc2c1NCCc1ccc(OC)c(OC)c1`, the Potency entry is “inactive”.
Same read-out and setting: in the case of `COc1ccc(-c2noc(CSc3nc4ccc(C)cc4[nH]3)n2)cc1` it was “inactive”; in that of `COc1ccc(S(=O)(=O)c2c[nH]c(=S)[nH]c2=O)cc1Cl`, 79.4 µM (active).
For the compound `CCOc1ccc(OCc2ccc(C(=O)Nc3cccc(C)n3)o2)cc1`, the Potency was 44.7 µM (active).
Same read-out and setting: in the case of `COc1ccccc1CC(=O)Nc1ccc(S(=O)(=O)N2CCCC2)cc1` it was “inactive”.
The same measure, in the same setting: in the case of `O=C(COC(=O)c1ccccc1Br)Nc1nnc(-c2ccccc2)o1` it was “inactive”.
On the same count and under the same terms, next, `COc1ccc(Br)cc1/C=N/n1c(C)nnc1C`: “inactive”; `CCCn1c2ccccc2c2cnn(CC(=O)N3CCCC(C(=O)OCC)C3)c(=O)c21` (configuration not stated): “inactive”; `Cc1ccc(NNC(=O)c2cccs2)cc1Cl`: 8.91 µM (active).
Regarding `CNS(=O)(=O)c1cccc(C(=O)OCC(=O)N2c3ccccc3NC(=O)C2(C)C)c1`, the activity, negative = inhibition is 10.5% [at 12.7 µM].
As for `Cc1cc2c(cc1S(=O)(=O)CCC(=O)Nc1ccc(OC(F)(F)F)cc1)OCC(=O)N2`, the Potency result is “inactive”.
Same read-out and setting: in the case of `CCOC(=O)C(Cc1ccccc1)NC(=O)CCc1c(C)nc2c(c(C)nn2-c2ccc(C)c(C)c2)c1C` (configuration not stated) it was “inactive”; in that of `CCN(CC)S(=O)(=O)c1cccc(-c2n[nH]c(=S)n2/N=C/c2ccc(C(=O)OC)cc2)c1`, 1.41 µM (active).
Still for that read-out and setting: in the case of `CCCCN(C)c1nnc(NC(=O)Nc2ccc(Br)c(C)c2)s1` it was “inactive”; in that of `CSc1ccc(CCNC(=O)c2ccc3c(c2)nc2n3CCOC2)cc1`, “inactive”.
Same read-out and setting: in the case of `O=C(CSc1oc(-c2ccco2)nc1S(=O)(=O)c1ccccc1)c1ccc(Cl)cc1` it was “inactive”.
In the case of `Cc1c(C(=O)NCC(c2ccco2)N2CCCC2)oc2ccc(Cl)cc12` (configuration not stated), the Potency entry was “inactive”.
On the same count and under the same terms, next, `Cc1ccc(N(Cc2cc3ccccc3[nH]c2=O)C(=O)c2cccs2)cc1`: “inactive”.
With `Cc1cccc(NC(=O)c2nnn(CC(=O)Nc3ccc(C(C)C)cc3)c2N)c1C`, the Potency entry is “inactive”.
Same read-out and setting: in the case of `CN(C(=O)CSc1nnc(NC(=O)Nc2ccccc2)s1)c1ccccc1` it was “inactive”; in that of `CCc1cccc(C)c1NS(=O)(=O)c1ccc(-c2cc(C)no2)s1`, “inactive”; in that of `Cc1cnc(C)c(N2CCN(C(=O)C3CCC(=O)N(CCc4cccc(F)c4)C3)CC2)n1` (configuration not stated), “inactive”.
With `Cc1cccc(-c2nc3ccc(C(=O)NCCN4CCN(C)CC4)cc3nc2-c2cccc(C)c2)c1`, the Potency was 70.8 µM (active).
The same measure, in the same setting: in the case of `Fc1ccc(C(Nc2ccc(Cl)c(C(F)(F)F)c2)c2nnc(-c3ccccc3)o2)cc1` (configuration not stated) it was “inactive”.
With `CCCN(CCC)S(=O)(=O)c1ccc(C(=O)Nc2sc3c(c2C(=O)OC)CCN(CC)C3)cc1`, the Potency result is “inactive”.
For `CCN(CC)CCn1cnc2c1c(=O)[nH]c(=O)n2Cc1ccccc1`, the activity, negative = inhibition is 20.1% [at 2.33 µM].
For the compound `COc1cc(Cl)c(C)cc1Nc1nnc(-n2nc(C)cc2C)c2ccccc12`, the Potency entry was “inactive”.
`COc1ccc(NC(=O)CCc2nnc3n(CC(C)C)c(=O)c4ccccc4n23)cc1OC`: the Potency result is “inactive”.
As for `COc1cccc(NC(=O)CN(C)CC(=O)Nc2ccc3c(c2)CCC3)c1`, the Potency entry was “inactive”.
On the same count and under the same terms, next, `S=c1ccc2ccccc2[nH]1`: 4.47 µM (active).
On the same count and under the same terms, next, `COc1ccc(NC(=O)CSc2nnc(-c3nnn(-c4ccc(F)cc4)c3C)o2)cc1`: “inactive”; `O=C(NC(Cc1ccccc1)C(=O)N1CCCC(C(F)(F)F)C1)c1ccccc1` (configuration not stated): “inactive”.
`O=C(Nc1ccccc1N1CCCCC1)c1ccc2nccnc2c1`: the Potency result was “inactive”.
In the case of `CCCCN(CC(=O)Nc1cccc(S(=O)(=O)N2CCCC2)c1)Cc1nc2ccccc2c(=O)[nH]1`, the Potency is 7.94 µM (active).
The same measure, in the same setting: in the case of `Cc1ccc(CNC(=O)Cn2cnc(S(=O)(=O)N3CCCCC3)c2)o1` it was “inactive”; in that of `CCC(=O)N1CCc2cc(Br)cc(S(=O)(=O)NCc3ccc(Cl)cc3)c21`, “inactive”.

(Values after PubChem BioAssay AID504332 (National Center for Advancing Translational Sciences (NCATS), 2011).)
